# Sampled rows, rich in hits. Any-hit rate of the full collection: about 18%.
# TDP1 cell noCPT = qHTS for Inhibitors of human tyrosyl-DNA phosphodiesterase 1 (TDP1): qHTS in cells in absence of CPT | DT40 Tdp1-/- hTDP1 cells, no CPT, ATP luminescence, 48 h | Potency, µM (top dose mostly 46.2 µM), hits mostly inhibitors | 420,000 tested, 15% active | AID 686978, 2013; also: nearly all actives have a fitted effect of over 55% in size
#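 DT40 Tdp1-/-;hTDP1 cells, no CPT (DMSO vehicle only), 400 cells/well; compounds pin-transferred; ≥48 hr, 37 °C; CellTiter-Glo 30 min RT dark, luminescence read.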
# RORgamma inh = blocks mouse ROR gamma transcriptional activity. Potency, µM (series often up to 53.6 µM), usual class: inhibitors. AID 2551. 310,000 tested, 5.4% active. Drosophila S2 Gal4-RORgamma UAS-luciferase reporter, 20 h. P51450; also: nearly all actives have a fitted effect of over 60% in size
# Target sequence (P51450 whole entry, looked up, the tested form may be a part): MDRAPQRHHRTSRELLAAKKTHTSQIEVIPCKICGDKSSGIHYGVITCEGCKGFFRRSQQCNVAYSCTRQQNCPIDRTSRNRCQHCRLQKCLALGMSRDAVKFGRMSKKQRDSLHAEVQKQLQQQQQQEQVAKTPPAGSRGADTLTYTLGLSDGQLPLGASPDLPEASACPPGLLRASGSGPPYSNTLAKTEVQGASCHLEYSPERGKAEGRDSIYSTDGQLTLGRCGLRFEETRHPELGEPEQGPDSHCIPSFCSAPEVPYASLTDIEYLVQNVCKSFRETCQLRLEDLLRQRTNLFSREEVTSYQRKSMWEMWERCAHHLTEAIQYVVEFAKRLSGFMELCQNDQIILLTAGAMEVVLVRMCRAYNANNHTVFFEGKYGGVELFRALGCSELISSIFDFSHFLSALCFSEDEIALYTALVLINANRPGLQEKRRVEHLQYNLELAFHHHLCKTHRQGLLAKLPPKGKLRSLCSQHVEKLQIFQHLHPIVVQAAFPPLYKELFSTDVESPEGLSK
#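 Stably transfected Drosophila Schneider cells are the test system, with ROR gamma fused to Gal4 and luciferase under UAS control; luminescence is read after 20 hr of 700 uM copper sulfate induction at ambient temperature.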
# IL-1B inflam inh = blocks inflammasome-driven IL-1 beta release. THP-1 LPS/ATP IL-1B secretion, AlphaLISA, 16 h; stronger effect = lower value. AID 743279. activity change, % at 57.5 µM. 360,000 tested, 4.7% active; in the data active = activity change below about -50%; inconclusive = mostly about -30% to -49%
#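 Secreted IL-1B measured by AlphaLISA bead assay after 16 h compound exposure of THP-1 cells; compounds (final up to 57.5 uM) added 1 h before LPS (250 ng/mL) and ATP (1.25 mM) stimulation; lower signal means less secretion.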
# LDHA block = LDHA (human) enzyme inhibition. 480,000 tested, 0.15% active. purified LDHA, NADH/diaphorase-resazurin fluorescence; stronger effect = lower value. P00338. activity change, % (values are at about 110 or 230 µM); in the data active = activity change below about -30%; inconclusive = mostly about -25% to -30%
#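 Human LDH5 (2 nM) was incubated with 0.06 mM NADH and 0.2 mM pyruvate for 5 min at room temperature in Tris pH 7.4. Remaining NADH was coupled through diaphorase/resazurin, and resorufin fluorescence was read at 0 and 20 min.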
# Gal4-VP16 FLuc = inhibits Gal4-VP16 luciferase reporter, ROR gamma counter-screen | Drosophila S2 Gal4-VP16 UAS-luciferase, luminescence, 20 h | Potency, µM (highest dose often 53.6 µM), hits mostly inhibitors | 310,000 tested, 3.5% active | AID 2546;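 also: Gal4-VP16 expression switched on by copper sulfate through the metallothionein promoter; nearly all actives have a fitted effect of over 50% in size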
# TDP1 cell CPT = DT40-hTDP1 cell growth loss with CPT; chicken DT40 Tdp1-/-;hTDP1 cells + 20 nM CPT, ATP luminescence, 48 h; Potency, µM (highest dose often 46.2 µM), actives largely listed as inhibitors; 420,000 tested, 12% active; also: nearly all actives have a fitted effect of over 55% in size
#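 Cell growth measured by CellTiter-Glo luminescence after a minimum 48 h, 37 C compound exposure with 20 nM CPT in Tdp1-knockout DT40 cells stably expressing hTDP1, seeded 400/well; qHTS titration format.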
# Numbers stand for hits; i = inactive; ? = inconclusive; nt = not tested or not shown; [ ] = dose if it differs, or a comment. Unless noted, calls follow the shape of the dose curve; as a rule, active = well fitted curve in the direction sought with a large enough effect; inconclusive = small, poorly fitted or top-dose-only effect, or another doubt; inactive = no such curve, though single readings can be large; an effect the other way counts as inactive or inconclusive.
SMILES,TDP1 cell noCPT,RORgamma inh,IL-1B inflam inh,LDHA block,Gal4-VP16 FLuc,TDP1 cell CPT
COc1cccc2cc(-c3nc(-c4nonc4N)no3)c(=O)oc12,nt,nt,nt,i,nt,nt
Cc1ccc(S(=O)(=O)N2CCN=C2SCc2ccccc2)cc1,i,i,i,i,i,i
CC(C)CNC(=O)C(C)SCc1ccccc1 (stereo unspecified),nt,nt,nt,i,nt,nt
Cc1cc(N/N=C/c2ccc(O)cc2O)nc(-n2nc(C)cc2C)n1,0.291µM,1µM,i,i,0.708µM,0.231µM
CCN(c1ccc2sc(C(=O)NCCC(C)C)cc2c1)S(C)(=O)=O,nt,nt,nt,i,nt,nt
CCC(=O)Nc1ccc(OC)cc1OC,?,i,i,i,i,?
CCCCn1c(N)c(N(Cc2ccccc2OC)C(=O)CCSC)c(=O)[nH]c1=O,i,i,i,i,i,i
COc1ccc(C(=O)NC(=S)Nc2cc(C)ccn2)cc1[N+](=O)[O-],?,?,i,i,1µM,16.4µM
CC(C)(C)c1nnc2sc(SCCN3C(=O)c4ccccc4C3=O)nn2c1=O,i,i[10 µM],i,i,i,i
Clc1cccc(-c2ccc(CNCc3ccccn3)o2)c1,?,11µM,i,i,?,?
O=C1C=C(Cl)c2cccc3cccc1c23,nt,nt,nt,i,nt,nt
CCCN1CCN(C(=O)Cn2ncc3c4ccccc4n(Cc4cccc(Cl)c4)c3c2=O)CC1,12µM,nt,nt,i,nt,13µM
CCOC(=O)Cc1cc(=O)n2[nH]c(NCc3ccc(CC)cc3)nc2n1,nt,nt,nt,i,nt,nt
FC(F)(F)c1cc(CN2CC3(CCNCC3)C2)cc(C(F)(F)F)c1,7.3µM,i,nt,nt,i,18µM
FC(F)(F)c1cccc(NC(=S)NNC(=S)NCc2ccccc2)c1,26µM,?,i,i,?,?
CC(C)C[C@H]1CNC(=S)N1CC1CCCN1C[C@H](Cc1ccccc1)N1C[C@H](Cc2ccc(O)cc2)N(CC2CCCCCC2)C1=S (stereo partly specified),?,nt,-67,i,nt,?
CN(CC(=O)N1CCN(c2cccc(Cl)c2)CC1)S(=O)(=O)c1cnc[nH]1,i,i,i,i,i,i
Cc1ccc(C(C)C)c(OCC(=O)Nc2cccc(NC(=O)c3ccco3)c2)c1,21µM,nt,nt,i,nt,?
CCC1CCCCN1CCCNC(=O)c1ccc(/C=C2/Sc3ccccc3NC2=O)cc1 (stereo unspecified),3.66µM,?,i,i,?,?
CCN1C(=NCc2cccc(Cl)c2)N[C@@H](c2cccc(C(F)(F)F)c2)C(C(=O)OC)=C1C,?,nt,nt,i,nt,11µM
CC1CC2(CCCCCC2)Nc2ccc(F)cc21 (stereo unspecified),nt,nt,nt,i,nt,nt
N#Cc1nc(COc2ccc(Cl)cc2)oc1NCc1ccc(F)cc1,nt,nt,nt,i,nt,nt
CC(C)C[C@H](NC(=O)c1nc[nH]c1C(=O)NCc1ccc(CNC(=O)OC(C)(C)C)cc1)C(=O)OC(C)(C)C,16.4µM,12.6µM,i,i,?,25.9µM
O=C(/C=C/c1ccc(Br)cc1)NC(=O)c1ccccc1O,?,?,-94.9,i,i,i
COc1ccccc1C(=O)N(Cc1nc(-c2cccc(C)c2)no1)C(C)C,?,nt,nt,i,nt,21µM
SMILES,TDP1 cell noCPT,RORgamma inh,IL-1B inflam inh,LDHA block,Gal4-VP16 FLuc,TDP1 cell CPT
COc1cc(NC(=O)COc2ccc3c(C)c(C)c(=O)oc3c2)cc(OC)c1,nt,nt,nt,i,nt,nt
CN(C(=O)CSc1nnc(-c2ccc([N+](=O)[O-])cc2)o1)c1ccccc1,?,nt,nt,i,nt,16µM
COc1cnn(-c2ccccc2)c(=O)c1SCc1ccc(Cl)c(Cl)c1,?,i,?,i,i,i
Cc1cc(=S)[nH]c2ccccc12,?,?,i,i,i,?
COc1ccc(OCc2ccc(-c3nc(C#N)c(NCc4cccnc4)o3)o2)cc1,18µM,nt,nt,i,nt,?
Cn1ccc2nc3ncnn3c(-c3ccccc3)c2c1=O,nt,nt,nt,i,nt,nt
COc1cc(-c2n[nH]c(=S)n2-c2ccccc2C(F)(F)F)cc(OC)c1OC,i,?,i,i,i,i

# Screens deposited in PubChem by National Center for Advancing Translational Sciences (NCATS).
